MARV entry inh = inhibitors of Marburg virus binding or cell entry. 300,000 tested, 1.8% active. Potency, µM (series often up to 37.8 µM), actives largely listed as inhibitors. Marburg virus pseudotyped entry inhibition, cell reporter; calls by dose curve; tested in HEK293 cells
HCV inhibitor = inhibitors of hepatitis C virus infection; Huh7.5.1 HCVcc-Cre infection, luciferase reporter, 44 h; Potency, µM (highest dose often 41.8 µM), most hits filed as inhibitors; 340,000 tested, 3.4% active; AID 651820; active means well fitted inhibition curve with a large enough effect; inconclusive means small, poorly fitted or top-dose-only effect, or another doubt; inactive means no such curve, though single readings can be large or run the other way
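A cell-based infection assay in which seeded cells (1,000 per well) receive test compound after 4 h, are inoculated with HCVcc-Cre at approximately 0.5 moi, and are incubated 44 h before luminescence detection.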
FMDV antiviral = antivirals against foot and mouth disease virus; FMDV antiviral cell-based qHTS; Potency, µM (series often up to 57.9 µM), usual class: inhibitors; 410,000 tested, 1.2% active; AID 1159524; calls by dose curve; tested in HEK293T cells; further: read-out not given here; nearly all actives have a fitted effect of over 45% in size
Lassa entry inh = Lassa virus entry inhibition; Lassa virus pseudotype entry inhibition, cell reporter; Potency, µM (doses to about 37.9 µM), hits mostly inhibitors; 300,000 tested, 1.2% active; AID 540256; calls by dose curve; tested in HEK293 cells; further: nearly all actives have a fitted effect of over 50% in size
CHX counter = counter-screen for Shiga toxin inhibitors: cycloheximide protein synthesis inhibition | 300,000 tested, 12% active | cell reporter, cycloheximide protein synthesis inhibition counterscreen | AID 2314 | max response, %; in the data active means max response mostly above about 13%, no sharp cut-off; inactive means mostly below about 14%; further: read at 38.3 µM for the half of the compounds with a filed dose
Shiga toxin inh = Shiga toxin inhibition; 290,000 tested, 9.2% active; Vero cells, Shiga toxin protein synthesis inhibition reporter; inhibition, % at 38.7 µM; in the data active means inhibition mostly above about 28%, no sharp cut-off; inactive means mostly below about 43%
Each line names hits and unclear results; the compound was inactive in the other large screens. This is a sample that favours compounds with a hit; in the whole collection about 13% have one here.

Cc1[nH]c2ccccc2c1C(=O)CSc1cccc[n+]1[O-]	none
COc1ccc(NS(=O)(=O)c2ccc(Oc3cccc(C(=O)O)c3)cc2)cc1	none
Cc1cccc(CCNC(=O)C2CCC(CNc3c(N4CCCC4)c(=O)c3=O)CC2)c1 (stereo unspecified)	none (no result: Lassa entry inh)
Cc1ccccc1OCC(O)CNC1CCCC1 (stereo unspecified)	Lassa entry inh inconclusive (no result: Shiga toxin inh)
Cn1cc(CN2CCCC(C(=O)c3ccc(-c4ccccc4)cc3)C2)cn1 (stereo unspecified)	HCV inhibitor 14.1µM (no result: MARV entry inh, Lassa entry inh)
O=C(CSc1ccsc1[N+](=O)[O-])NC1CCCC1	none (no result: MARV entry inh, Lassa entry inh)
CCOC(=O)C(C)N1C(=O)S/C(=C/c2cc(C)n(-c3ccncc3)c2C)C1=O (stereo unspecified)	HCV inhibitor 10µM, CHX counter 18 (no result: MARV entry inh, Lassa entry inh)
CC1CN(C(=O)CCC(=O)NCCc2ccccc2)c2ccccc2O1 (stereo unspecified)	CHX counter 25.3, Shiga toxin inh 35.1 (no result: MARV entry inh, Lassa entry inh)
O=C(N/N=C/c1ccc2c(c1)OCO2)c1ccn(Cc2ccc(Cl)cc2)n1	Lassa entry inh inconclusive
Cc1ccc(NC(=O)CCNC(=O)c2ccc([N+](=O)[O-])cc2)cc1S(=O)(=O)N(C)C	MARV entry inh 10µM, HCV inhibitor inconclusive, FMDV antiviral 28µM, Lassa entry inh inconclusive
Cn1c(=O)c(=O)n(C)c2cc(S(=O)(=O)N3CCN(c4ccccc4F)CC3)ccc21	FMDV antiviral inconclusive
COC(=O)c1cc(C(=O)c2ccc(C(C)(C)C)cc2)c[nH]1	Lassa entry inh inconclusive, CHX counter 32, Shiga toxin inh 97
NC(=S)Cc1nc2n(n1)Cc1ccccc1-2	none
O=C(/C=C/c1ccccc1)NCCSCc1ccccc1	Shiga toxin inh 44
O=C(O)c1ccc(N/N=C/c2cccc3cccnc23)cc1	FMDV antiviral inconclusive, CHX counter 49, Shiga toxin inh 83 (no result: MARV entry inh, Lassa entry inh)
NC(=O)c1ncn([C@@H]2O[C@H](CNS(=O)(=O)c3cc(S(=O)(=O)c4ccccc4)cs3)[C@@H](O)[C@H]2O)n1	none (no result: MARV entry inh, Lassa entry inh, CHX counter, Shiga toxin inh)
COc1ccccc1NC(=S)NC1CCCCCCCCCCC1	HCV inhibitor 4.5µM (no result: Lassa entry inh)
O=C(CSc1ccsc1[N+](=O)[O-])NCc1ccccc1	MARV entry inh inconclusive, CHX counter 43.8, Shiga toxin inh 111.7 (no result: Lassa entry inh)
CCC(=O)c1ccc(OCC(=O)Nc2cccc(S(=O)(=O)N3CCCCCC3)c2)cc1	MARV entry inh inconclusive, HCV inhibitor inconclusive, FMDV antiviral inconclusive (no result: CHX counter, Shiga toxin inh)
COc1ccc(NC(=O)CC2Nc3ccccc3NC2=O)c([N+](=O)[O-])c1 (stereo unspecified)	none
CCOC(=O)c1sc2nc(C)nc(Nc3ccc(OC)cc3)c2c1C	MARV entry inh inconclusive
CC(=O)Nc1ccc2nc3ccccc3nc2c1	CHX counter 52, Shiga toxin inh 91 (no result: MARV entry inh, Lassa entry inh)
COc1cc(CN2CCNC(=O)C2CC(=O)NCCCC2CCCC2)cc(OC)c1 (stereo unspecified)	none (no result: MARV entry inh, Lassa entry inh)
C/C(=N\NC(=O)c1ccccc1OCCOc1ccccc1)c1ccccc1F	MARV entry inh 11.2µM, HCV inhibitor inconclusive, Lassa entry inh inconclusive (no result: CHX counter, Shiga toxin inh)
COc1cccc(CNc2ccc3c(c2)ncn3C)c1OC	CHX counter 19
Oc1ccc(Br)cc1C=Nc1cccn2cc(-c3ccccc3)nc12	MARV entry inh inconclusive, CHX counter 35, Shiga toxin inh 81
COc1ccc(-n2cc(CN(C)C(C)c3ccncn3)c(-c3cccc(F)c3)n2)cc1 (stereo unspecified)	MARV entry inh inconclusive, HCV inhibitor inconclusive, Lassa entry inh inconclusive
CN1CCN(c2cc(-c3ccccc3C(F)(F)F)ncn2)CC1	none (no result: MARV entry inh, HCV inhibitor, Lassa entry inh, CHX counter, Shiga toxin inh)
O=C(COC(=O)c1ccc(O)cc1)Nc1ccccc1	none
Cc1ccccc1C(=O)N1CCC(C(=O)N(C)CC(=O)Nc2cccc(F)c2)CC1	none
CCOC(=O)c1scc(-c2ccccc2)c1S(=O)(=O)Nc1cc(Cl)c(OC)cc1OC	none (no result: MARV entry inh, HCV inhibitor, CHX counter, Shiga toxin inh)
COCCN(C(=O)Cc1cccs1)C(C(=O)NCc1ccc(OC)cc1)c1ccc(OC)cc1 (stereo unspecified)	Lassa entry inh inconclusive (no result: FMDV antiviral)
CCCOc1ccc(NC(=O)CC2C(=O)N(Cc3ccccc3)C(=S)N2Cc2cccs2)cc1 (stereo unspecified)	MARV entry inh inconclusive, HCV inhibitor inconclusive, Lassa entry inh inconclusive, CHX counter 22
O=C(Nc1ccccc1Cl)C1(c2ccccc2)CC1(Cl)Cl (stereo unspecified)	none
Nc1ccn([C@@H]2O[C@H](CNCc3ccc(OCC(=O)Nc4nccs4)cc3)[C@@H](O)[C@H]2O)c(=O)n1	none (no result: MARV entry inh, HCV inhibitor, Lassa entry inh, CHX counter, Shiga toxin inh)
Cc1nn(CCOc2ccccc2)c(=O)n1-c1ccc(F)cc1	Lassa entry inh inconclusive, CHX counter 32, Shiga toxin inh 62
COc1ccc(NC(=O)C2Cc3c(-c4cccc(C(C)=O)c4)ccnc3O2)cc1OC (stereo unspecified)	FMDV antiviral 8.91µM (no result: MARV entry inh, HCV inhibitor, Lassa entry inh, CHX counter, Shiga toxin inh)
CCOc1ccc(N2CC(C(=O)NCc3ccc(F)cc3)CC2=O)cc1 (stereo unspecified)	none (no result: FMDV antiviral)
Cc1cc(C(=O)N/N=C/c2c(C)nn(-c3ccccc3)c2C)n[nH]1	CHX counter 18, Shiga toxin inh 55
CCOc1ccc(N2C(=O)c3ccccc3C2O)cc1 (stereo unspecified)	Shiga toxin inh 64 (no result: MARV entry inh, Lassa entry inh)
O=C(COC(=O)CNC(=O)c1ccc([N+](=O)[O-])o1)Nc1ncc(C(F)(F)F)cc1Cl	HCV inhibitor 2.8µM (no result: MARV entry inh, Lassa entry inh, CHX counter, Shiga toxin inh)
Cc1ccc(OC(=O)C2c3ccccc3Oc3ccccc32)cc1C	MARV entry inh inconclusive, Lassa entry inh 18µM
CC(C)C[C@H](NC(=O)c1[nH]cnc1C(=O)Nc1ccc(CNC(=O)OC(C)(C)C)cc1)C(=O)OCc1ccccc1	FMDV antiviral inconclusive (no result: MARV entry inh, Lassa entry inh)
CC1=NN(C(=O)c2c(Br)cnn2C)C(O)(C(F)(F)F)C1 (stereo unspecified)	MARV entry inh inconclusive
CC(NC(=O)Cc1c(F)cccc1Cl)C1CCCO1 (stereo unspecified)	none
Cc1ccnc(NC(c2cccnc2)c2ccc3cccnc3c2O)c1 (stereo unspecified)	MARV entry inh 8.91µM, HCV inhibitor 3.98µM, Lassa entry inh inconclusive
O=C(c1ccc(Cl)c(S(=O)(=O)N2CCOCC2)c1)N1CCN(c2ccccn2)CC1	none (no result: MARV entry inh, Lassa entry inh, CHX counter, Shiga toxin inh)
COc1cc(C2Oc3ccccc3C=C2[N+](=O)[O-])cc(OC)c1OC (stereo unspecified)	HCV inhibitor inconclusive, FMDV antiviral 12.6µM (no result: MARV entry inh, Lassa entry inh)
Clc1ccc(-c2nnc(N3CCCC3)nn2)cc1	MARV entry inh inconclusive, Lassa entry inh inconclusive, CHX counter 34, Shiga toxin inh 145
CCCCc1c(C)nc2ccc(OC)cc2c1SCCC(=O)O	none
Cc1ccsc1C(=O)NCCc1nnc2ccccn12	HCV inhibitor inconclusive, CHX counter 30.6, Shiga toxin inh 72.3 (no result: MARV entry inh, Lassa entry inh)
COc1ccc(OC)c(/C=N/c2oc(-c3ccco3)c(-c3ccco3)c2C#N)c1	none
CCN1/C(=C/c2ccc3cc(C)ccc3[n+]2CC)Sc2cc(C)ccc21	HCV inhibitor 2.51µM, FMDV antiviral inconclusive (no result: MARV entry inh, Lassa entry inh)
C=CCSc1ncccc1C(=O)NCCc1ccccc1	none
Cc1ccnc(NC(=S)NC(=O)/C=C/c2ccco2)c1	MARV entry inh inconclusive, HCV inhibitor inconclusive, CHX counter 70, Shiga toxin inh 138
COC(=O)CCSc1cc(NCCOC(C)=O)c([N+](=O)[O-])c2nonc12	MARV entry inh inconclusive, HCV inhibitor inconclusive, FMDV antiviral 35µM

High-throughput results as filed in PubChem.
